Source: PubChem BioAssay
Calls of active or inactive are those of the source. How the calls were made is not given here.

biological target: Pantothenate synthetase (Mycobacterium tuberculosis (strain ATCC 25618 / H37Rv)) (UniProt P9WIL5); test: Coupled enzyme confirmation of inhibitors against recombinant Mtb PanC (AID 375); details: coupled enzyme assay; at 10 µM, active compounds read high;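 further: 0% = full reaction with vehicle and 100% = no enzyme background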
Sequence (P9WIL5 whole entry, looked up): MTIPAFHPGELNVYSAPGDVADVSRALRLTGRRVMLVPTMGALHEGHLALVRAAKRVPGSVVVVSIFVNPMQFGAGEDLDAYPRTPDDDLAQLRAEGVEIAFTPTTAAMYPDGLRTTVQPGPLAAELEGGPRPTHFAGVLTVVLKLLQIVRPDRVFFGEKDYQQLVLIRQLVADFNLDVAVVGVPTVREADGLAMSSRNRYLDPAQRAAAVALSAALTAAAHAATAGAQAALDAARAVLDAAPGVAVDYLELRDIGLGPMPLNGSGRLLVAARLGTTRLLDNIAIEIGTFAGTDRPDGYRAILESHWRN

Q: How did the inhibition turn out when `Nc1nnc(-c2cc3ccccc3oc2=O)s1` was run?
A: Its inhibition is 8% (inactive).

Q: Which inhibition does the source give for `CCOC(=O)C1CCCN(C(=O)c2cn(C)c(=O)c3cc(OC)c(OC)cc23)C1` (stereo not given) here?
A: The inhibition was 0% (inactive).

Q: With `COc1ccc(-c2nn3c(-c4cccc(C)c4)nnc3s2)cc1OC` as the compound, how does the inhibition read?
A: The inhibition was 4% (inactive).

Q: With `C=CCNC(=O)CSc1ccc(Cl)cc1` as the compound, how does the inhibition read?
A: Its inhibition is 0% (inactive).

Q: Which inhibition does the source give for `COc1cc(OC)cc(C(=O)N2c3ccc(F)cc3CCC2C)c1` (stereo not given) here?
A: The inhibition was 0% (inactive).

Q: `Cc1cccc(Nc2nc3c(c(=O)n(C)c(=O)n3C)n2Cc2ccccc2)c1` was tested. Which inhibition did it give?
A: The inhibition was 5% (inactive).

Q: Which inhibition does the source give for `Cc1ccc(C)c(-c2nc3cc(N)ccc3o2)c1` here?
A: The inhibition was 0% (inactive).

Q: Which inhibition does the source give for `Cc1ccc(-n2nc3cc(Cl)c(NC(=O)c4ccco4)cc3n2)cc1` here?
A: The inhibition was 3% (inactive).

Q: `CC1=C(C(=O)Nc2ccc(F)cc2)C(c2cccc(C)c2)n2nc(CCCO)nc2N1` (stereo not given) was tested. Which inhibition did it give?
A: The inhibition was 6% (inactive).

Q: `COc1cccc(CC(=O)Nn2c(C)nc3ccccc3c2=O)c1` was tested. Which inhibition did it give?
A: Its inhibition is 2% (inactive).

Q: With `CC1(C)CC(=O)C=C(Nc2ccc(OCC(F)(F)C(F)F)cc2)C1` as the compound, how does the inhibition read?
A: The inhibition was 5% (inactive).

Q: With `O=C(Cn1ncc2c1-c1ccccc1OC2)Nc1ccc(Cl)cn1` as the compound, how does the inhibition read?
A: The inhibition was 6% (inactive).

Q: Which inhibition does the source give for `COCCN(CCOC)C(=O)CCn1c(=O)oc2ccccc21` here?
A: Its inhibition is 0% (inactive).

Q: With `COC(=O)c1ccc(NC2(C#N)C(=O)Nc3ccccc32)cc1` (stereo not given) as the compound, how does the inhibition read?
A: The inhibition was 0% (inactive).

Q: For `COC(=O)CN(Cc1ccco1)S(=O)(=O)c1ccccc1`, which inhibition is on record?
A: The inhibition was 1% (inactive).

Q: For `COc1ccc(OC)c(C2C(C(=O)Nc3cccnc3)=C(C)NC3=C2C(=O)CCC3)c1` (stereo not given), which inhibition is on record?
A: The inhibition was 0% (inactive).

Q: Which inhibition does the source give for `COC(=O)c1sc(N)c(C(=O)OC)c1COC(=O)C1CC(=O)N(Cc2ccco2)C1` (stereo not given) here?
A: Its inhibition is 3% (inactive).

Q: For `CCNC(=O)N(C)c1nncnc1C(=O)NC`, which inhibition is on record?
A: Its inhibition is 0% (inactive).

Q: Which inhibition does the source give for `COCCN(Cc1cc2cc3c(cc2n2nnnc12)OCO3)C(=O)c1ccccc1F` here?
A: The inhibition was 2% (inactive).

Q: `COc1ccc2cc(C(c3nnnn3C(C)(C)C)N3CCc4ccccc4C3)c(=O)[nH]c2c1` (stereo not given) was tested. Which inhibition did it give?
A: Its inhibition is 11% (inactive).

Q: For `O=C(NC(NC1CCS(=O)(=O)C1)C(=O)c1cccs1)c1ccccc1` (stereo not given), which inhibition is on record?
A: The inhibition was 1% (inactive).

Q: For `Cn1c([N+](=O)[O-])cnc1COC(N)=O`, which inhibition is on record?
A: Its inhibition is 0% (inactive).

Q: For `COc1ccc(OC)c(CNC(=O)COc2cc(=O)n(C)c3ccccc23)c1`, which inhibition is on record?
A: Its inhibition is 0% (inactive).

Q: With `c1ccc(-c2nn3c(Cn4nnc5ccccc54)nnc3s2)nc1` as the compound, how does the inhibition read?
A: Its inhibition is 0% (inactive).

Q: `CCC(=O)Nc1ccc(NC(=O)c2cccc(OC)c2)nc1` was tested. Which inhibition did it give?
A: Its inhibition is 0% (inactive).

Q: `Cc1cccc2cc(CN(Cc3nnnn3C3CCCC3)C3CCCCC3)c(=O)[nH]c12` was tested. Which inhibition did it give?
A: The inhibition was 4% (inactive).

Q: `O=C(NCCC1=CCCCC1)N[C@@H](Cc1ccccc1)C(=O)O` was tested. Which inhibition did it give?
A: Its inhibition is 6% (inactive).

Q: How did the inhibition turn out when `Cc1nnc(SCC(=O)Nc2cc(C(F)(F)F)ccc2N2CCOCC2)o1` was run?
A: Its inhibition is 0% (inactive).

Q: `CSc1n[nH]c(NCc2ccccc2)n1` was tested. Which inhibition did it give?
A: Its inhibition is 6% (inactive).

Q: `CCOCCCNC(=O)CN1CCN(Cc2ccccc2C)C1=O` was tested. Which inhibition did it give?
A: Its inhibition is 5% (inactive).

Q: For `O=C(CC1CCCCC1)NCc1ccccn1`, which inhibition is on record?
A: The inhibition was 0% (inactive).

Q: For `CC(C)CC(OC(=O)c1cccs1)C(=O)NCc1ccco1` (stereo not given), which inhibition is on record?
A: The inhibition was 0% (inactive).

Q: How did the inhibition turn out when `Cc1cc(NC(=O)CSc2nc(C3CC3)nc3sc4c(c23)CCC(C)C4)no1` (stereo not given) was run?
A: Its inhibition is 6% (inactive).

Q: For `O=C(c1ccco1)N1CCN(C(=O)C2CC(c3ccc(F)cc3)=NO2)CC1` (stereo not given), which inhibition is on record?
A: The inhibition was 0% (inactive).

Q: Which inhibition does the source give for `C=CCn1c(-c2cccs2)nc2nc3ccccc3nc21` here?
A: Its inhibition is 0% (inactive).

Q: `c1ccc2nc(-c3nc4ccccc4[nH]3)ccc2c1` was tested. Which inhibition did it give?
A: The inhibition was 0% (inactive).

Q: With `Cc1nn(Cc2ccccc2)c(C)c1NC(=O)CCC(=O)O` as the compound, how does the inhibition read?
A: Its inhibition is 2% (inactive).

Q: How did the inhibition turn out when `COC(=O)c1ccc(-c2nn(C)c(=O)c3ccccc23)cc1` was run?
A: Its inhibition is 0% (inactive).

Q: Which inhibition does the source give for `CC(C)=CCCC(C)CN(C)CCc1ccccn1` (stereo not given) here?
A: Its inhibition is 0% (inactive).

Q: For `O=C(OC1CCOC1=O)c1ccc2ccccc2n1` (stereo not given), which inhibition is on record?
A: Its inhibition is 4% (inactive).
